IMPase Li cell: cell-permeable IMPase inhibitors with lithium potentiation. CHO-M1 cells, IP1 TR-FRET (IP-One), carbachol + lithium. 210,000 tested, 0.35% active. AID 1457. Potency, µM (titrated, usually from 59.4 µM), actives largely listed as inhibitors;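 further: IP1 builds up when IMPase is blocked and the TR-FRET signal falls; nearly all actives have a fitted effect of over 50% in size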
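CHO cells stably expressing M1 receptor (2000/well) were cultured 16–30 h, then exposed to compounds with a small lithium addition for 30 min at 37C. IP1 was measured by TR-FRET competition; AC50 from Hill fits.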
HTT cytoprotect: Huntington cell model cytoprotection by ATP luminescence. PC12 HTT-Q103 induced, cytoprotection, ATP luminescence, 40 h. Potency, µM (doses to about 56.4 µM), hits mostly activators. 230,000 tested, 0.14% active; further: nearly all actives have a fitted effect of over 45% in size
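PC12 cells with ecdysone-inducible HTT exon 1 Q103-GFP, induced with 100 nM tebufenozide and co-treated with library compounds in a dose series (1536-well, 1500 cells/well). Cytoprotection read as ATP content by ATPlite luminescence.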
IMPase cell inh: membrane-permeable compound that blocks inositol monophosphatase; CHO-M1 cells, IP1 accumulation, HTRF TR-FRET ratio; 120,000 tested, under 10 active; inhibition (IP1 accumulation), % at 46.1 µM; P97697; active means well fitted curve in the direction sought with a large enough effect in the signal ratio, not every such curve was filed as active; inconclusive means small, poorly fitted or top-dose-only effect, or a change in a side signal; inactive means no such curve, though single readings can be large or run the other way; the % refers to the signal ratio;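 further: cells stimulated with carbachol in lithium chloride buffer; higher means more IMPase inhibition seen as more IP1 and lower FRET ratio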
Target sequence (P97697 whole entry, looked up): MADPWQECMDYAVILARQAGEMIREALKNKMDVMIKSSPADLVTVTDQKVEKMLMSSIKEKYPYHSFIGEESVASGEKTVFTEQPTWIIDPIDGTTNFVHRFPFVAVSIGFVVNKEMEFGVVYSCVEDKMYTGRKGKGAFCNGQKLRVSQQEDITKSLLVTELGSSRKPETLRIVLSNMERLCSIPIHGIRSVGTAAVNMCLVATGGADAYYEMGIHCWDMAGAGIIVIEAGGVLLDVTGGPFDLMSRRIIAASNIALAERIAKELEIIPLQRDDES
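In this qHTS, compounds (final up to 46 uM) act on CHO-M1 cells that are then activated through the M1 receptor with carbachol, in pH 7.4 buffer containing 50 mM LiCl, for 30 min. IP1 accumulation is quantified by the IP-One immunoassay.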
ALDH1A1 block: ALDH1A1 (human) enzyme inhibition; Purified ALDH1A1, NADH fluorescence, propionaldehyde substrate; AID 1030; Potency, µM (top dose mostly 75.3 µM), hits mostly inhibitors; P00352; 220,000 tested, 7.3% active; active means well fitted inhibition curve with a large enough effect, not every such curve was filed as active; inconclusive means small, poorly fitted or top-dose-only effect, or another doubt; inactive means no such curve, though single readings can be large or run the other way
HPGD block: blocks human HPGD enzyme activity; P15428; 150,000 tested, 4.3% active; Potency, µM, actives largely listed as inhibitors; purified HPGD, NADH fluorescence kinetic, PGE2 substrate; active means well fitted inhibition curve with a large enough effect, not every such curve was filed as active; inconclusive means small, poorly fitted or top-dose-only effect, or another doubt; inactive means no such curve, though single readings can be large or run the other way
Target sequence (P15428 whole entry, looked up): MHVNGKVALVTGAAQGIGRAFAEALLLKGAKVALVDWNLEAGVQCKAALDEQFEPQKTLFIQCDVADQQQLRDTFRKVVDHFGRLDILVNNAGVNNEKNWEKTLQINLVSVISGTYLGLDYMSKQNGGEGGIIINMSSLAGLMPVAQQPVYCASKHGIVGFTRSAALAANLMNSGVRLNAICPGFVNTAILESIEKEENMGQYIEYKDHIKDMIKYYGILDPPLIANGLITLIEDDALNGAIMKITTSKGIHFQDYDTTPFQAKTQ
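NADH formation kinetics: reaction with 30 uM PGE2 and 1 mM NAD+ (final), 20 nM enzyme, Tris-HCl pH 8 with Tween 20, after 15 min compound preincubation at room temperature. Fluorescence change, last versus first of five reads.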
HTT aggregate: reduces HttQ103-GFP aggregates in PC12 cells; AID 1688; PC12 HttQ103-GFP aggregates, Acumen cytometry, 40 h; 220,000 tested, 1.1% active; Potency, µM (top dose mostly 46.1 µM), hits mostly inhibitors; further: nearly all actives have a fitted effect of over 60% in size
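Ecdysone-promoter PC12 model expressing HTT exon 1 Q103 fused to GFP, induced by tebufenozide at 100 nM final. Compounds titrated; aggregates sized 1–25 µm scored on a 488 nm laser cytometer.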
Numbers stand for hits; . = inactive; ? = inconclusive; / = no result given; [ ] = another dose, or the depositor's remark. In the library only some 9.4% were active in any assay of this set; here they are far more common. Unless noted, the call rests on the fitted dose curve; in most records, active means well fitted curve in the direction sought with a large enough effect; inconclusive means small, poorly fitted or top-dose-only effect, or another doubt; inactive means no such curve, though single readings can be large; an effect the other way counts as inactive or inconclusive.

SMILES	IMPase Li cell	HTT cytoprotect	IMPase cell inh	ALDH1A1 block	HPGD block	HTT aggregate
O=C(COC(=O)C1(c2ccccc2F)CCCC1)N1CCN(C(=O)c2ccco2)CC1	.	.[10 µM]	.	.	.	.
CN1CCN(c2nc3c(c(=O)n(C)c(=O)n3C)n2Cc2cccc3ccccc23)CC1	.	.	.	11µM	.	.
Cc1ccc(S(=O)(=O)CCC(=O)OCc2ccc(Cl)c(Cl)c2)cc1	.	.[10 µM]	.	?	.	.
Cc1ccc(N2CCN(C(=S)c3ccc(-c4ccccc4[N+](=O)[O-])o3)CC2)cc1	/	.[10 µM]	/	/	/	.[9.22 µM]
CCOc1cc(C(=O)Nc2ccc(S(=O)(=O)Nc3cc(OC)nc(OC)n3)cc2)cc(OCC)c1OCC	/	/	.	/	/	/
CCN(CC)C(=O)c1ccc(-c2ccccc2)cc1	.	/	/	?	0.63µM	.
CC(c1ccccc1)n1cc(C(=O)NCc2ccccn2)nn1 (stereo not drawn)	.	.[10 µM]	.	.	.	.[9.22 µM]
O=C(CN1CCCCC1)Nc1ccccc1NC(=O)CN1CCCCC1	.	.[10 µM]	.	.	.	.
O=S(=O)(c1ccc(Cl)cc1)N1c2ccccc2Oc2nc3ccccc3nc21	.	.[10 µM]	.	25µM	.	.
Cc1ccc(Sc2ccc(NC(=O)CCl)cc2)cc1C	.	.[10 µM]	/	2µM	?	.
N[C@H](CO)C(=O)NCC(=O)O	.	.[10 µM]	/	.[13.5 µM]	.	/
COc1cc(CN2CCN(c3ccccc3F)CC2)c([N+](=O)[O-])cc1OC	.	.[0.074 µM]	/	28µM	.	.
C[C@@H]1NC(=O)C/C=C\[C@@H](C)[C@@H]2C=C[C@H](O)[C@@H](COC(=O)[C@H](C)NC(=O)C/C=C\[C@@H](C)[C@@H]3C=C[C@H](O)[C@@H](COC1=O)O3)O2	/	.[10 µM]	/	.[13.5 µM]	/	/
CCOC(=O)CSc1nc2sc3c(c2c(=O)n1-c1ccccc1)CC(C(C)C)OC3 (stereo not drawn)	/	/	.	/	/	/
COc1ccc(C2CC(=O)N3C(=C2C#N)SCC3(O)c2ccccc2)cc1 (stereo not drawn)	.	.	.	?	.	?
CC/C(=N\NC(=O)c1ccc(N(C)C)cc1)c1ccccc1	.	/	/	28µM	.	.
NC(=O)c1c(NC(=O)CN2CCCC2)sc2c1CCCC2	.	.[10 µM]	.	18µM	?	.
O=C(Nc1ccc(Br)c(Cl)c1)C1CC1	.	.[10 µM]	.[1.84 µM]	.	18µM	?
COc1cccc(/C=C/C(=O)OCC(=O)Nc2ccc(S(=O)(=O)N3CCCC3)cc2)c1	.	.[10 µM]	/	7.08µM	?	.
CC(=O)C1C(=O)C=C(c2ccco2)CC1c1ccccc1 (stereo not drawn)	.	.	?	25µM	.	.
Cc1ccc(C2OCC3(CO2)COC(c2ccc(C)cc2)OC3)cc1 (stereo not drawn)	.	.[10 µM]	/	.	.	.
N#C/C(=C(/O)CSc1nnc(Cc2cccs2)n1C1CCCCC1)c1nc2ccccc2[nH]1	.	.[10 µM]	.	?	.	.
COc1cc2c3nnc(-c4ccccc4)c-3cn(Cc3ccccc3F)c2cc1OC	.	.[10 µM]	/	?	/	.
COc1ccccc1NS(=O)(=O)c1ccc(O)c(C(=O)OCC(=O)c2ccc(Cl)cc2Cl)c1	.	.	/	1.12µM	/	.
O=C(NCc1ccco1)c1nc2c(nnn2Cc2ccccc2Cl)c(=O)[nH]1	.	.[10 µM]	.	.	14.1µM	.
SMILES	IMPase Li cell	HTT cytoprotect	IMPase cell inh	ALDH1A1 block	HPGD block	HTT aggregate
Oc1c(C=NCc2ccc(F)cc2)[nH]c2ccc(Br)c(Cl)c12	.	.	.	4.5µM	?	.
COc1ccc(-c2ccc(S(=O)(=O)n3nc(OC(=O)c4cccs4)cc3N)cc2)cc1	.	.[10 µM]	/	.	/	.[9.22 µM]
O=C(CSc1ccc(F)cc1)NC1CCCCC1	.	.	/	.	/	.
CCOC(=O)CSc1nc2ccccc2n2cnnc12	?	.[0.074 µM]	.	18µM	?	.
COc1ccc(NS(=O)(=O)/C=C/c2ccccc2)cc1	.	/	/	2.51µM	.	.
Cc1c(C#N)c(N=CN(C)C)c(C(=O)c2ccc(Br)cc2)n1-c1ccccc1	.	.	.	22µM	.	.[9.22 µM]
Cc1cccc(NC(=O)Cn2cc(C(=O)C3CCCCC3)c3ccccc32)c1C	/	/	.	/	/	/
CCC(CC)c1nnc(NC(=O)Cc2ccccc2[N+](=O)[O-])s1	.	.	/	20µM	/	.[9.22 µM]
C[C@H](OP(=O)(O)O)[C@H](N)C(=O)O	.	.[10 µM]	/	.[13.5 µM]	.	/
Cc1ccc2cc(C)c(Sc3nnnn3-c3ccccc3)nc2c1	.	/	/	5.62µM	.	.
O=C(NCc1cccnc1)c1sc2cc(Cl)ccc2c1Cl	.	.	.	.	?	.
O=C(NCCc1ccc(Cl)cc1)c1ccc(CNc2c(N3CCOCC3)c(=O)c2=O)cc1	/	.[10 µM]	/	/	/	.[9.22 µM]
COCCNC(=O)c1cc2sccc2n1C	.	.[10 µM]	/	.	/	.[9.22 µM]
Cc1cc(/C=C2\SC(=S)NC2=O)c(C)n1-c1ccccc1	/	.[10 µM]	/	?	/	.[9.22 µM]
COc1ccc(NC(=O)C(c2ccccc2)N2CCN(c3ccccn3)CC2)cc1Cl (stereo not drawn)	.	?	/	8.9µM	/	.
COc1ccc(S(=O)(=O)N(CC(=O)Nc2cccc(C(F)(F)F)c2)c2ccc(C)cc2)cc1	/	/	.	/	/	/
C/C(=N/NC(=O)CSc1nc2ccccc2n1C)c1ccc(O)cc1	.	.[10 µM]	/	13µM	/	.[9.22 µM]
COC(=O)c1cc2c(C)cc3ccc(C)cn3c-2c1C(=O)OC	10µM	.	.	25.1µM	.	.
CCC(C)(C)NC(=O)C(c1cccnc1)N(C(=O)c1csnn1)c1ccccc1 (stereo not drawn)	.	.[10 µM]	/	.	/	.[9.22 µM]
COc1ccc(C(=O)NC(=S)NCc2ccccc2)cc1	.	.	.	22µM	.	.
Cc1cc(C)c2oc(-c3cccc(NC(=O)c4cc5ccccc5o4)c3)nc2c1	/	/	.	/	/	/
NNC(=O)c1ccc(Cn2cc(Br)cn2)cc1	.	/	/	5.6µM	.	.
S=c1[nH]nc(-c2ccncc2)n1/N=C/c1cccc2ccccc12	.	.[1.9 µM]	.	.	0.32µM	.
CSc1nc(NC2CCCC2)c([N+](=O)[O-])c(NC2CCCC2)n1	.	.	.	.	.	/
COc1ccc(CCN2C(=S)NC3CC2(C)Oc2ccc([N+](=O)[O-])cc23)cc1OC (stereo not drawn)	.	.	.	.	.	10µM
CSc1cccc(NC(=O)Cc2ccccc2[N+](=O)[O-])c1	.	.	/	35.5µM	/	.[9.22 µM]
Cc1cc(/C=C2\NC(=S)N(C)C2=O)ccc1N1CCCC1	.	.	/	?	/	.
CCOC(=O)c1ccc(N=Cc2nc(-c3ccccc3)oc2OC(C)=O)cc1	.	.	.	22µM	16µM	.
COCCNC(=O)C(C)OC(=O)c1cc2occc2n1C (stereo not drawn)	.	.	.	31.6µM	14.1µM	?
COC(=O)[C@@]1(Cc2ccccc2)[C@H]2c3cc(C(=O)N4CCCC4)n(CC4CC4)c3C[C@H]2CN1C(=O)c1ccccc1	.	.	/	.	.	/
